Source: PubChem BioAssay (Tox21)
“And” between values parts separate entries of the source, which are not always exact repeats. Equal values may be shown once. Inconclusive results are not listed. Where a call stands in place of a potency, no number is given. Some structures have more than one record in an assay (separate samples or runs), and their calls can disagree. The source made the active and inactive calls. Unless noted, calls come from the whole dose curve; as a rule, active = well fitted curve in the direction sought with a large enough effect in the repeat runs; inconclusive = weak or mixed curves; inactive = no such curve, though single readings can be large; an effect the other way counts as inactive or inconclusive.

Key:
[1] = qHTS assay to identify aromatase inhibitors - cell viability counter screen (AID 743084);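 note: cells stimulated with testosterone during compound exposure; nearly all actives have a fitted effect of over 55% in size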
[2] = biological target: Aryl hydrocarbon receptor (Homo sapiens) (UniProt P35869); experiment: qHTS assay to identify small molecule that activate the aryl hydrocarbon receptor (AhR) signaling pathway (AID 743085); note: nearly all actives have a fitted effect of over 15% in size;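 for activation: HG2L7.5c1 human HepG2 liver cells with stably integrated DRE-driven firefly reporter; series mostly up to about 70 µM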
Aryl hydrocarbon receptor (Homo sapiens), sequence (P35869 whole entry, looked up): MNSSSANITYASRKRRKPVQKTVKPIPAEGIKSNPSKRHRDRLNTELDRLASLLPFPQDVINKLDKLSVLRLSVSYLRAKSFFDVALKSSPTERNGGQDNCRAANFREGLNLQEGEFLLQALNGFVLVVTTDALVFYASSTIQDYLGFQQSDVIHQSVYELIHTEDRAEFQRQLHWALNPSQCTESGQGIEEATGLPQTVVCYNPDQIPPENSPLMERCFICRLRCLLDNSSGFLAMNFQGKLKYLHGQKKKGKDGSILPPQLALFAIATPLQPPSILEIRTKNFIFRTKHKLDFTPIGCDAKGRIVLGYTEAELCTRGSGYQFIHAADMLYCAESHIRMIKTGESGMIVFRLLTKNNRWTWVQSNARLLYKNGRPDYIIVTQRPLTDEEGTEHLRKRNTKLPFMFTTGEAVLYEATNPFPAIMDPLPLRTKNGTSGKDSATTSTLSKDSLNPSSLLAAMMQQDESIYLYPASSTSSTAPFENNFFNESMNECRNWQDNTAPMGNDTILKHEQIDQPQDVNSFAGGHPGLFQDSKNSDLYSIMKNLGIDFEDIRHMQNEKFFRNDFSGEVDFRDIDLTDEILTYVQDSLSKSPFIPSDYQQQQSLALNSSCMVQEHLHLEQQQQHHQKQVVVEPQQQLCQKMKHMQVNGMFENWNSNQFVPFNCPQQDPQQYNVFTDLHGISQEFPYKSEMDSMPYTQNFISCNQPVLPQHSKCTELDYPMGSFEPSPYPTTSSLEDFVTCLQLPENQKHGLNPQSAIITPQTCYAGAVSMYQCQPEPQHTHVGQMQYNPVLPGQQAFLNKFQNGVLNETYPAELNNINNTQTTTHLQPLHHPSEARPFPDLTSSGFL
In short: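 Luminescence read-out: ONE-Glo reagent, 30 min at room temperature, in HG2L7.5c1 HepG2 reporter cells treated 24 h at 37C. Viability was measured beforehand by CellTiter-Fluor fluorescence after 30 min at 37C.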

[3] = qHTS assay to identify small molecule that activate the aryl hydrocarbon receptor (AhR) signaling pathway - cell viability counter screen (AID 743086); note: nearly all actives have a fitted effect of over 45% in size
In short: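 HepG2-AhR-luc (HG2L7.5c1) cells, 4000/well, treated 24 h at 37 C with compound; viability measured as CellTiter-Fluor fluorescence after 30 min in the same wells as the luciferase read.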

[4] = biological target: Peroxisome proliferator-activated receptor gamma (Homo sapiens) (UniProt P37231); experiment: qHTS assay to identify small molecule agonists of the peroxisome proliferator-activated receptor gamma (PPARg) signaling pathway (AID 743094; active = well fitted activation curve with a large enough effect in the signal ratio in the repeat runs, not every such curve was filed as active; the % refers to the signal ratio)
Peroxisome proliferator-activated receptor gamma (Homo sapiens), sequence (P37231 whole entry, looked up): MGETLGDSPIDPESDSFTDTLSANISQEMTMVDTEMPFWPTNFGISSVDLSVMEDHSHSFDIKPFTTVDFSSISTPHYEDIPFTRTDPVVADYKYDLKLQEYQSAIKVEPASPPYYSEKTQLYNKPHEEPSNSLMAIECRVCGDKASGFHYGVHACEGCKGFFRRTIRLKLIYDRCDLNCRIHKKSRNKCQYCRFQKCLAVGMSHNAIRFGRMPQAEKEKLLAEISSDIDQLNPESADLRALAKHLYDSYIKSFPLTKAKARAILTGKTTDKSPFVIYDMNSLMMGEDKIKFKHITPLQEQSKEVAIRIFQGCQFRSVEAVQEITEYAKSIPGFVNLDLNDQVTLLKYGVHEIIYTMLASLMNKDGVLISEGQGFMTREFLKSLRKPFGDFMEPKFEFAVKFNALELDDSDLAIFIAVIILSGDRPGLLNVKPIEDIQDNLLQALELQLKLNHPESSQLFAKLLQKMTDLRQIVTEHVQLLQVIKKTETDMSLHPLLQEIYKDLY
In short: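 Stably transfected HEK293H cells (GeneBLAzer PPARg UAS-bla) were incubated with test substances for 17 h at 37C after a 5 h pre-incubation; beta-lactamase activity was then detected by FRET substrate fluorescence.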

[5] = biological target: Peroxisome proliferator-activated receptor gamma (Homo sapiens) (UniProt P37231); experiment: qHTS assay to identify small molecule antagonists of the peroxisome proliferator-activated receptor gamma (PPARg) signaling pathway (AID 743191; calls by dose curve; note: nearly all actives have a fitted effect of over 30% in size)
In short: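 GeneBLAzer PPARg UAS-bla HEK293H cells, 5 h post-plating, exposed to compounds 17 h at 37C. LiveBLAzer B/G FRET substrate added for 1 h at room temperature; beta-lactamase reporter read by fluorescence intensity.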

[6] = qHTS assay to identify small molecule antagonists of the peroxisome proliferator-activated receptor gamma (PPARg) signaling pathway - cell viability counter screen (AID 743194); note: nearly all actives have a fitted effect of over 55% in size
In short: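 Cytotoxicity counter screen in PPARg-bla HEK293H cells, same wells as reporter assay. Compounds plus 50 nM rosiglitazone (final) for 17 h at 37 C, then viability read by CellTiter-Glo luminescence.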

[7] = qHTS assay for small molecule agonists of the antioxidant response element (ARE) signaling pathway (AID 743202; active = well fitted activation curve with a large enough effect in the signal ratio in the repeat runs, not every such curve was filed as active; the % refers to the signal ratio)
In short: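 ARE-bla HepG2 cells (beta-lactamase reporter under the antioxidant response element), plated 5 hours, then exposed to compounds 16 hours at 37 C. LiveBLAzer B/G FRET substrate added for 2 hours at room temperature; fluorescence intensity read.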

[8] = qHTS assay for small molecule agonists of the antioxidant response element (ARE) signaling pathway - cell viability counter screen (AID 743203; calls by dose curve; note: nearly all actives have a fitted effect of over 55% in size)
In short: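 Cells (ARE-bla HepG2, 2,000/well) receive DMSO-dissolved compounds after a 5 hrs rest. Plates incubate 16 hrs at 37C/5% CO2. CellTiter-Glo luminescence is then recorded after 30 min at room temperature.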

[9] = qHTS assay for small molecule activators of the heat shock response signaling pathway - cell viability counter screen (AID 743209); note: nearly all actives have a fitted effect of over 50% in size
In short: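 Quantitative HTS format, Tox21 10K library. HeLa cells carrying an HSE-driven beta-lactamase reporter were treated 5 h at 37 C, then assessed for viability by CellTiter-Glo luminescence.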

[10] = qHTS assay for small molecule activators of the heat shock response signaling pathway (AID 743210; active = well fitted activation curve with a large enough effect in the signal ratio in the repeat runs, with a control signal flat, not every such curve was filed as active; the % refers to the signal ratio; for activation: series mostly up to about 63 µM)
In short: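 HSE-bla HeLa cells (beta-lactamase reporter under heat shock response elements), plated overnight, then exposed to compounds 5 h at 37 C; LiveBLAzer B/G FRET substrate added, 2.5 h at room temperature, fluorescence intensity read.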
Potency is the fitted concentration of half-maximal effect.

Row | Compound | Potency [1] | Potency [2] | Potency [3] | Potency [4] | Potency [5] | Potency [6] | Potency [7] | Potency [8] | Potency [9] | Potency [10]
1 | CCC(C)(Oc1ccc(C2(c3ccc(OC(C)(CC)C(=O)O)cc3)CCCCC2)cc1)C(=O)O (centres undefined) | inactive | inactive | inactive | inactive | inactive | inactive | inactive | inactive | inactive | inactive
2 | CC(C)CCOCc1ccccc1 | inactive | inactive | inactive | inactive | inactive | inactive | inactive | inactive | inactive | inactive
3 | C=C(C)C1CC=C(C)C(OC(C)=O)C1 (centres undefined) | inactive | inactive | inactive | inactive | inactive | inactive | inactive | inactive | inactive | inactive
4 | NNCCc1ccccc1 | inactive | 10.1 µM (active) and 30.7 µM (active) | inactive | inactive | inactive | inactive | inactive | inactive | inactive | inactive
5 | CC(=O)CC(=O)Nc1ccc2[nH]c(=O)[nH]c2c1 | inactive | inactive | inactive | inactive | inactive | inactive | inactive | inactive | inactive | inactive
6 | COC(=O)c1cccc(C(=O)OC)c1 | inactive | inactive | inactive | inactive | inactive | inactive | inactive | inactive | inactive | inactive
7 | Cc1cc(C(C)(C)C)c(O)c(C(C)(C)C)c1 | inactive | inactive | inactive | inactive | inactive | inactive | inactive | inactive | inactive | inactive
8 | CCN1CCCC1CNC(=O)c1cc(S(=O)(=O)CC)c(N)cc1OC (centres undefined) | inactive | inactive | inactive | inactive | inactive | inactive | inactive | inactive | inactive | inactive
9 | O=C(Cl)c1cccc(C(=O)Cl)c1 | inactive | inactive | inactive | inactive | inactive | inactive | inactive | inactive | inactive | inactive
10 | CCC(=O)/C=C/C1C(C)=CCCC1(C)C (centres undefined) | inactive | inactive | inactive | inactive | inactive | inactive | inactive | inactive | inactive | inactive
11 | CCN(CC)C(=O)Nc1ccc(OCC(O)CNC(C)(C)C)c(C(C)=O)c1 (centres undefined) | inactive | inactive | inactive | inactive | inactive | inactive | inactive | inactive | inactive | inactive
12 | c1ccc2cc3c(ccc4ccccc43)cc2c1 | inactive | 4.34 µM (active) and 6.86 µM (active) | inactive | inactive | inactive | inactive | 6.11 µM (active) | inactive | inactive | inactive
13 | Cc1cc(C2(c3cc(C)c(O)cc3C)OS(=O)(=O)c3ccccc32)c(C)cc1O | 21.7 µM (active) and 24.3 µM (active) | 30.6 µM (active) and inactive | 19.3 µM (active) and 21.7 µM (active) | inactive | inactive | inactive | inactive | inactive | inactive | 
14 | C1COC(NC(C2CC2)C2CC2)=N1 | inactive | inactive | inactive | inactive | inactive | inactive | inactive | inactive | inactive | inactive
15 | NCCCCCC(=O)O | inactive | inactive | inactive | inactive | inactive | inactive | inactive | inactive | inactive | inactive
16 | CCc1cc(C(C)(C)C)c(O)c(C(C)(C)C)c1 | inactive | inactive | inactive | inactive | inactive | inactive | inactive | inactive | inactive | inactive
17 | CC(C(O)c1ccc(O)cc1)N1CCC(Cc2ccccc2)CC1 (centres undefined) | inactive | inactive | inactive | inactive | inactive | inactive | inactive | inactive | inactive | inactive
18 | CCCCN(CCO)CCCC | inactive | inactive | inactive | inactive | inactive | inactive | inactive | inactive | inactive | inactive
19 | CC1COc2c(N3CCN(C)CC3)c(F)cc3c(=O)c(C(=O)O)cn1c23 (centres undefined) | inactive | inactive | inactive | inactive | inactive | inactive | inactive | inactive | inactive | inactive
20 | CC(=O)C1=C(C)[C@@H]2C[C@@]3(C1)[C@H](C)CC[C@H]3C2(C)C | inactive | inactive | inactive | inactive | inactive | inactive | inactive | inactive | inactive | inactive
21 | O=C(Oc1ccccc1)c1ccccc1O | inactive | inactive | inactive | inactive | inactive | inactive | inactive | inactive | inactive | inactive

Row | Compound | Potency [1] | Potency [2] | Potency [3] | Potency [4] | Potency [5] | Potency [6] | Potency [7] | Potency [8] | Potency [9] | Potency [10]
22 | Cc1ccnc2c1NC(=O)c1cccnc1N2C1CC1 | inactive | inactive | inactive | inactive | inactive | inactive | inactive | inactive | inactive | inactive
23 | CCC(CO)(CO)COCC(CC)(CO)CO | inactive | inactive | inactive | inactive | inactive | inactive | inactive | inactive | inactive | inactive
24 | C[N+]1([O-])CCOCC1 | inactive | inactive | inactive | inactive | inactive | inactive | inactive | inactive | inactive | inactive
25 | CC(=O)N[C@@H](CS)C(=O)O | inactive | inactive | inactive | inactive | inactive | inactive | inactive | inactive | inactive | inactive
26 | CCOc1ccccc1C(N)=O | inactive | inactive | inactive | inactive | inactive | inactive | inactive | inactive | inactive | inactive
27 | NC12CC3CC(CC(C3)C1)C2 | inactive | inactive | inactive | inactive | inactive | inactive | inactive | inactive | inactive | 
28 | CCn1c2ccccc2c2cc(N)ccc21 | inactive | 9.59 µM (active) and 9.69 µM (active) and 3.06 µM (active) | inactive | inactive | inactive | inactive | inactive | inactive | inactive | 
29 | CCC[C@H](N[C@@H](C)C(=O)N1[C@H](C(=O)O)C[C@@H]2CCCC[C@@H]21)C(=O)OCC | inactive | inactive | inactive | inactive | inactive | inactive | inactive | inactive | inactive | inactive
30 | CCOc1ccc2c(c1)C(C)=CC(C)(C)N2 | inactive | inactive | inactive | 21.3 µM (active) | inactive | inactive | 61.1 µM (active) | inactive | inactive | 
31 | Cc1cccc(O)c1C | inactive | inactive | inactive | inactive | inactive | inactive | inactive | inactive | inactive | inactive
32 | C=CS(=O)(=O)O | inactive | inactive | inactive | inactive | inactive | inactive | inactive | inactive | inactive | inactive
33 | O=C(OCc1ccccc1)c1ccc(O)cc1 | inactive | inactive | inactive | inactive | 43.6 µM (active) | inactive | inactive | inactive | inactive | inactive
34 | CC(=O)OCCOCCOCCOC(C)=O | inactive | inactive | inactive | inactive | inactive | inactive | inactive | inactive | inactive | inactive
35 | O=C1NCC2(CCN(CCc3ccccc3)CC2)O1 | inactive | inactive | inactive | inactive | inactive | inactive | inactive | inactive | inactive | inactive
36 | Cc1scc2c1N(C(=O)CN1CCN(C)CC1)c1ccccc1NC2=O | inactive | inactive | inactive | inactive | inactive | inactive | inactive | inactive | inactive | inactive
37 | O=S(=O)(O)c1ccc2nc(-c3ccccc3)[nH]c2c1 | inactive | inactive | inactive | inactive | inactive | inactive | inactive | 20.6 µM (active) and inactive |  | inactive
38 | COc1ccc(COC(C)=O)cc1 | inactive | inactive | inactive |  |  | inactive | inactive | inactive | inactive | inactive and 54.9 µM (active)
39 | CC(C)(C)NC(=O)[C@@H]1CN(Cc2cccnc2)CCN1C[C@@H](O)C[C@@H](Cc1ccccc1)C(=O)N[C@H]1c2ccccc2C[C@H]1O | 26.6 µM (active) | inactive | inactive |  |  | inactive | inactive | inactive | inactive | inactive
40 | O=C(O)c1cn(-c2ccc(F)cc2)c2cc(N3CCNCC3)c(F)cc2c1=O | inactive | inactive | inactive | inactive |  | inactive | inactive | inactive | inactive | inactive
41 | CC(=O)Nc1ccc(C(=O)CCl)cc1 | 7.7 µM (active) | inactive | inactive | inactive |  | 13.8 µM (active) | 34.6 µM (active) | inactive and 19.3 µM (active) | inactive and 3.89 µM (active) | inactive
